From the supplement of paper PMC13380429 come the findings set out here.

Unmarked numbers belong to inactive results.

For the assay, the system named is Vero E6 infected with SARS-CoV-2. In words: inhibition of SARS-CoV-2 cytopathic effect; higher = more antiviral protection, active = above 15. As to conditions: 48 h. A general note: Damage to the host cells serves as the signal in cytopathic effect assays.

As for `CCCN(CCC)S(=O)(=O)c1ccc(C(=O)O)cc1` [probenecid], the “inhibition of SARS-CoV-2 cytopathic effect” value (shortened to “inhibition”) runs as follows: (1 nM) -0.75%; (8.33 nM) -2.02%; (100 nM) -2.27%; (833.33 nM) -2.63%; (10000 nM) -2.19%.

Turning to `CC(=O)O[C@H]1C[C@H](O[C@H]2[C@@H](O)C[C@H](O[C@H]3[C@@H](O)C[C@H](O[C@H]4CC[C@@]5(C)[C@H](CC[C@@H]6[C@@H]5C[C@@H](O)[C@]5(C)[C@@H](C7=CC(=O)OC7)CC[C@]65O)C4)O[C@@H]3C)O[C@@H]2C)O[C@H](C)[C@H]1O[C@@H]1O[C@H](CO)[C@@H](O)[C@H](O)[C@H]1O` [lanatoside-C], the “inhibition” value runs as follows: (1 nM) 0.4%; (8.33 nM) -0.46%; (100 nM) -8.78%; (833.33 nM) -9.54%; (10000 nM) -11.4%.

For `O=C(NC1CCN(CCCCC2(C(=O)NCC(F)(F)F)c3ccccc3-c3ccccc32)CC1)c1ccccc1-c1ccc(C(F)(F)F)cc1` [lomitapide], the “inhibition” value (1 nM) was 0.13%; the “inhibition” value (8.33 nM) is -1.36%; the “inhibition” value (100 nM) was 0.35%; the “inhibition” value (833.33 nM) was -1.45%; the “inhibition” value (10000 nM) is 20.9% (active).

Turning to `C=CCSCC1Nc2cc(Cl)c(S(N)(=O)=O)cc2S(=O)(=O)N1` (stereo not given) [althiazide], the “inhibition” value is 0.54% (1 nM); 0.99% (8.33 nM); -0.07% (100 nM); -0.46% (833.33 nM); 0.04% (10000 nM).

Turning to `O=C1c2ccccc2-c2c(NCCc3ccccc3)c(=O)[nH]c3cccc1c23`, the “inhibition” value reads like this: (1 nM) -0.39%; (8.33 nM) 1.98%; (100 nM) 0.01%; (833.33 nM) 2.52%; (10000 nM) 1.12%.

Consider `CCCCNC(=O)[C@@H]1Cc2ccccc2N1C(=O)[C@@H](N)CC` [butabindide], for which the “inhibition” value reads like this: (1 nM) 1.64%; (8.33 nM) 1.33%; (100 nM) -3.07%; (833.33 nM) 1.68%; (10000 nM) 2.75%.

For `CCCCCCCCCCCCCCCC[n+]1ccccc1` [cetylpyridinium], the “inhibition” value by setting is: (1 nM) 1.63%; (8.33 nM) 0.22%; (100 nM) 1.76%; (833.33 nM) -0.25%; (10000 nM) -21.9%.

With `Cc1cc(C)c(N(Cc2ccccc2)S(=O)(=O)c2ccc(OCCNC(=O)c3cc4ccccc4o3)cc2)c(C(=O)NO)c1`, the “inhibition” value is -0.99% (1 nM); 0.92% (8.33 nM); -1.74% (100 nM); -1.22% (833.33 nM); -6.93% (10000 nM).

On to `CN1C(C(=O)Nc2ccccn2)=C(O)c2ccccc2S1(=O)=O` [piroxicam], for which the “inhibition” value (1 nM) is 0.3%; the “inhibition” value (8.33 nM) was -0.73%; the “inhibition” value (100 nM) was 0.15%; the “inhibition” value (833.33 nM) is 0.8%; the “inhibition” value (10000 nM) was 1.41%.

Regarding `NC[C@H](O)c1ccc(O)c(O)c1` [norepinephrine], the “inhibition” value is 1.39% (1 nM); -0.56% (8.33 nM); -2.09% (100 nM); 0.33% (833.33 nM); -1.61% (10000 nM).

In the case of `Cc1cc(OCCCS(C)(=O)=O)cc(C)c1-c1cccc(COc2ccc3c(c2)OC[C@H]3CC(=O)O)c1`, the “inhibition” value by setting is: (1 nM) -1.83%; (8.33 nM) 0.64%; (100 nM) -0.31%; (833.33 nM) 3.74%; (10000 nM) 2.41%.

For `CCCCCCCCCCCC[N+](C)(C)CCOc1ccccc1` [domiphen], the “inhibition” value is -2.49% (1 nM); -1.64% (8.33 nM); 0.17% (100 nM); 0.26% (833.33 nM); -8.43% (10000 nM).

Consider `Nc1ccc(S(=O)(=O)Nc2cnc3ccccc3n2)cc1` [sulfaquinoxaline], for which the “inhibition” value runs as follows: (1 nM) -0.58%; (8.33 nM) 1.74%; (100 nM) -1.77%; (833.33 nM) -2.18%; (10000 nM) 1.39%.

With `CO[C@H]1/C=C\C=C(/C)C(=O)NC2=CC(=O)C(NCCN(C)C)=C(C[C@@H](C)C[C@H](OC)[C@H](O)[C@@H](C)/C=C(\C)[C@@H]1OC(N)=O)C2=O` [alvespimycin], the “inhibition” value is 0.5% (1 nM); 1.37% (8.33 nM); 0.62% (100 nM); 1.28% (833.33 nM); 12.4% (10000 nM).

`CS(=O)(=O)c1ccc(C2=C(c3ccccc3)C(=O)OC2)cc1` [rofecoxib]: the “inhibition” value (1 nM) was 1.64%; the “inhibition” value (8.33 nM) is -0.86%; the “inhibition” value (100 nM) was -0.87%; the “inhibition” value (833.33 nM) was 0.62%; the “inhibition” value (10000 nM) was 1.14%.

Consider `c1ccc2nc(C3=NCCN3)cnc2c1`, for which the “inhibition” value (1 nM) is 2.54%; the “inhibition” value (8.33 nM) was 1.85%; the “inhibition” value (100 nM) is 1.24%; the “inhibition” value (833.33 nM) is 4.82%; the “inhibition” value (10000 nM) is 2.03%.

For `Oc1cc(O)c2c(c1)O[C@H](c1ccc(O)c(O)c1)[C@H](O)[C@H]2c1c(O)cc(O)c2c1O[C@H](c1ccc(O)c(O)c1)[C@H](O)C2` [procyanidin-B-2], the “inhibition” value was 2.26% (1 nM); 3.77% (8.33 nM); 2.22% (100 nM); 2.06% (833.33 nM); -0.73% (10000 nM).
